# Assay results from PMC7862700, “An all-to-all approach to the identification of sequence-specific readers for epigenetic DNA modifications on cytosine”.
# What was measured:
# Assay in all cases: DAPPL (digital affinity profiling via proximity ligation, sequencing); 10 mM Tris-HCl pH 7.5, 50 mM NaCl, 1 mM DTT, 4% glycerol, room temperature, 30 min; GST-TFs on glutathione beads, 16-mer random dsDNA library, 0.1% formaldehyde crosslink after washing; high values mean tight binding
# Conditions in all cases: protein: recombinant; tags: N-terminal GST; dsDNA, one strand shown
# [1] = biological target: T1, FLI1 (Homo sapiens, UniProt Q01543 1-452)
# T1 sequence: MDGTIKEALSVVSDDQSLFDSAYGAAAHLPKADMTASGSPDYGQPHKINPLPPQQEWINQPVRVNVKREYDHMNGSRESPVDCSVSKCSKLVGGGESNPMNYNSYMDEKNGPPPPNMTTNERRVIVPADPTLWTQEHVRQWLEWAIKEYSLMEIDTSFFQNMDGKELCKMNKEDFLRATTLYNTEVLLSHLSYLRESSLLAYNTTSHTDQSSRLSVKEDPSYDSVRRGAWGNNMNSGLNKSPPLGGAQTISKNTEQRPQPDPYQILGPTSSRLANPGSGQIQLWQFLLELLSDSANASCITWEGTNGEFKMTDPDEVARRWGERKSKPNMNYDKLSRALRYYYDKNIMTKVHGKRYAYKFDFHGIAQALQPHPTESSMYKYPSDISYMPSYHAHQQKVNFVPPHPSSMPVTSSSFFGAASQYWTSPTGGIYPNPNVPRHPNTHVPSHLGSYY
# Outline: (§1)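 Human transcription factors were made in yeast as GST fusions, captured on glutathione beads and barcoded with DNA. With a tag-only sample included, the pool was incubated with 200 nmole of a random double-stranded 16-mer DNA library in Tris/NaCl/DTT/glycerol buffer at room temperature for 30 min, then crosslinked with 0.1% formaldehyde after washing, ligated by proximity, amplified and sequenced. For binding signal, each hexamer's read frequency for a factor is divided by its frequency for the tag-only sample.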
# [2] = biological target: T2, ELK1 (Homo sapiens, UniProt P19419 1-428)
# T2 sequence: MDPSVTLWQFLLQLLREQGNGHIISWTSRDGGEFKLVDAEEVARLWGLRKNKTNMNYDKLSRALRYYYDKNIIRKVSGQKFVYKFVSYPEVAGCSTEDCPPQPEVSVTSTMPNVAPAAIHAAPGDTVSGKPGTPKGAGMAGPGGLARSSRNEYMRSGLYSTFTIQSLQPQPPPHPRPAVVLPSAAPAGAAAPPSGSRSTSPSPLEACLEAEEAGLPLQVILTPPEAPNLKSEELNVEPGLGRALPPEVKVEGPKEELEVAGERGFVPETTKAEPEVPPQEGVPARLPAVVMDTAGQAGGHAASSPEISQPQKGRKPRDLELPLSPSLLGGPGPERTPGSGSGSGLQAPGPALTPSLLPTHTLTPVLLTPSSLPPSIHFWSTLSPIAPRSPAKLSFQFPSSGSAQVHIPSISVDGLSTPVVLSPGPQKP
# Outline: as §1
# [3] = biological target: T3, GABPA (Homo sapiens, UniProt Q06546 1-454)
# T3 sequence: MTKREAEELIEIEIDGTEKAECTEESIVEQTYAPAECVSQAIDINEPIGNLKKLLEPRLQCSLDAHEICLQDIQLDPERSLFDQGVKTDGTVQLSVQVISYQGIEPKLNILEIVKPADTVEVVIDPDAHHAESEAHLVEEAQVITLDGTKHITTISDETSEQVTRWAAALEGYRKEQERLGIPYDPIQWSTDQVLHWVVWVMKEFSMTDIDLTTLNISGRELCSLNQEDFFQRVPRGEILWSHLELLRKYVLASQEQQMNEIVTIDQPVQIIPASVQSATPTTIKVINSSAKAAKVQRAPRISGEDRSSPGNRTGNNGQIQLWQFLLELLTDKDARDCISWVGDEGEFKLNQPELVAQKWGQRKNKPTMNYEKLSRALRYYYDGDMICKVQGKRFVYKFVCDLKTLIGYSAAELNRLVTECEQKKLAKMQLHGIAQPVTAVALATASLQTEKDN
# Outline: as §1
# [4] = biological target: ELF1 (Homo sapiens, UniProt P32519 1-619)
# Sequence of ELF1 (P32519 whole entry): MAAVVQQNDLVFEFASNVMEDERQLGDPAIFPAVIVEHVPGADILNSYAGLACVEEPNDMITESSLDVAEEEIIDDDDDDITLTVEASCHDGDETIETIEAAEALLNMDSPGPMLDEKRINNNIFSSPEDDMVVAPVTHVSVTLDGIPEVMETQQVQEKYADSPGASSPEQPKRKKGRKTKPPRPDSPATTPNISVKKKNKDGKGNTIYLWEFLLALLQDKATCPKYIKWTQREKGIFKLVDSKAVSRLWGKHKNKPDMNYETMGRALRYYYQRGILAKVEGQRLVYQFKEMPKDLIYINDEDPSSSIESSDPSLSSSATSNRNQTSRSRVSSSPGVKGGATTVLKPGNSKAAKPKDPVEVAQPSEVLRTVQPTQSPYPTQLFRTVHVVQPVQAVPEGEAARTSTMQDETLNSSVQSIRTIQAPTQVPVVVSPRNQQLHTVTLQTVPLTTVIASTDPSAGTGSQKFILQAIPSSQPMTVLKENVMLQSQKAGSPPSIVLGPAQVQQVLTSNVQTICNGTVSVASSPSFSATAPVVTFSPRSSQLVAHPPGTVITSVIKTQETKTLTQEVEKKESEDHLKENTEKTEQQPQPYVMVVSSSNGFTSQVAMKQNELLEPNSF
# Outline: as §1
# [5] = biological target: T4, EHF (Homo sapiens, UniProt Q9NZC4 1-300)
# T4 sequence: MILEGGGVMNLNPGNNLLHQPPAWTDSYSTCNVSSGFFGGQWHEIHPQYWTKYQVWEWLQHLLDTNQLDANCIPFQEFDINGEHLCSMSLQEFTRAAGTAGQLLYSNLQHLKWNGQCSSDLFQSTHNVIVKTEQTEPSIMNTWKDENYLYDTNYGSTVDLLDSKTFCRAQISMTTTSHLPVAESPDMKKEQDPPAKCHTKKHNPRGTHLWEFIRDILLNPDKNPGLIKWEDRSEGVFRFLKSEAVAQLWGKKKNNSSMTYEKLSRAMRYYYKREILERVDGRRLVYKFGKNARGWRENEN
# Outline: as §1
# [6] = biological target: SPIB (Homo sapiens, UniProt Q01892 1-262)
# Sequence of SPIB (Q01892 whole entry): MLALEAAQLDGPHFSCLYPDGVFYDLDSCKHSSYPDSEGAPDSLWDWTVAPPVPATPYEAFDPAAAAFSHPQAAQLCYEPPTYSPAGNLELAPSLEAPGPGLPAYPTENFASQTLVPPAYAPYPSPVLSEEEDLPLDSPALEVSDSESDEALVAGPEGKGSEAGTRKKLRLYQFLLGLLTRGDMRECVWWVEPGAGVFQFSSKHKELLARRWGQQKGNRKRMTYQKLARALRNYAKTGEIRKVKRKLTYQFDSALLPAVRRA
# Outline: as §1
# [7] = biological target: T5, SPIC (Homo sapiens, UniProt Q8N5J4 1-248)
# T5 sequence: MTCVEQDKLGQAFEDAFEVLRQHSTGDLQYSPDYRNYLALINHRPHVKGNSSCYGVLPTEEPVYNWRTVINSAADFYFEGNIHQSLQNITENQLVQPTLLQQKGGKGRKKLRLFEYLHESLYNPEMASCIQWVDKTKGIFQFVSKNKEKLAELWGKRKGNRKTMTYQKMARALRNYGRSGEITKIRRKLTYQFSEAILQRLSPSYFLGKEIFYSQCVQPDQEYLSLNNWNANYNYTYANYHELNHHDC
# Outline: as §1
# [8] = biological target: ELF4 (Homo sapiens, UniProt Q99607 1-663)
# Sequence of ELF4 (Q99607 whole entry): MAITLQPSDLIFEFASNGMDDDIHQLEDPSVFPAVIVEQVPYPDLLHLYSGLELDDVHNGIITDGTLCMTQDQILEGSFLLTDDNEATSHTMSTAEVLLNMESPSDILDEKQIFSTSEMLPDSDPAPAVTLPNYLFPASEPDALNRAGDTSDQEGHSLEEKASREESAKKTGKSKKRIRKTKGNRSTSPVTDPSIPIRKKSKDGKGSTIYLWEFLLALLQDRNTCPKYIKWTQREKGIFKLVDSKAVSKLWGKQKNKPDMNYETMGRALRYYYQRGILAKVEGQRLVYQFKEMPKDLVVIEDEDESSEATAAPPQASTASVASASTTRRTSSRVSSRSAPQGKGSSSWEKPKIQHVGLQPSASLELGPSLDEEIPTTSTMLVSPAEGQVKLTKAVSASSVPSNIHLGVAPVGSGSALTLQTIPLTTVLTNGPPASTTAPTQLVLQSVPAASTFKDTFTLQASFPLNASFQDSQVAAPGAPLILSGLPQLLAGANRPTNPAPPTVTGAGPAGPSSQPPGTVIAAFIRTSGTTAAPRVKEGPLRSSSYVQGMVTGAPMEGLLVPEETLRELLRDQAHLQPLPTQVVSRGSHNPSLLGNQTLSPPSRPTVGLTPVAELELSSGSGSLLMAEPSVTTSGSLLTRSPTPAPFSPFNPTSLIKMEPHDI
# Outline: as §1
# [9] = biological target: T6, ELK4 (Homo sapiens, UniProt P28324-2 1-405)
# T6 sequence: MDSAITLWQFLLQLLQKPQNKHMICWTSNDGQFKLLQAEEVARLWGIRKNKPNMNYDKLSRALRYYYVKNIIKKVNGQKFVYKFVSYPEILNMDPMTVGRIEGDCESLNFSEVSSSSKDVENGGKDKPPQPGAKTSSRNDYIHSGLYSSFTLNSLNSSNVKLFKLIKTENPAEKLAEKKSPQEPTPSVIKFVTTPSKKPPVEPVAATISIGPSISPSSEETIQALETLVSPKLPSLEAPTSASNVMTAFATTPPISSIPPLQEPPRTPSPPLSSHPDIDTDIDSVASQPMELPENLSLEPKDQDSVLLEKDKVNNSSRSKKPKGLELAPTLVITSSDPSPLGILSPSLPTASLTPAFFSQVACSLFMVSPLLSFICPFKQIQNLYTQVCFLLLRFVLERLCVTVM
# Outline: as §1
# [10] = biological target: T7, ETV2 (Homo sapiens, UniProt O00321 1-342)
# T7 sequence: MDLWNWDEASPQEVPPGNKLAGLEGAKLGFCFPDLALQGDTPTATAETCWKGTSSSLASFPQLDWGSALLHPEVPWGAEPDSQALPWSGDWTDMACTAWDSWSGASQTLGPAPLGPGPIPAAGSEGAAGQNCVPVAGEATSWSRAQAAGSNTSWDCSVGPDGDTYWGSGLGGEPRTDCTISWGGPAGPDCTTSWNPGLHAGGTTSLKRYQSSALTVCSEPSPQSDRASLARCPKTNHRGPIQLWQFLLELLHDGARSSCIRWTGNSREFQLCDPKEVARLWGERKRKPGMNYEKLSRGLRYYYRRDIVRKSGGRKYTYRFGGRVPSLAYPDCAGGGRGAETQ
# Outline: as §1
# [11] = biological target: T8, ELF3 (Homo sapiens, UniProt P78545 1-371)
# T8 sequence: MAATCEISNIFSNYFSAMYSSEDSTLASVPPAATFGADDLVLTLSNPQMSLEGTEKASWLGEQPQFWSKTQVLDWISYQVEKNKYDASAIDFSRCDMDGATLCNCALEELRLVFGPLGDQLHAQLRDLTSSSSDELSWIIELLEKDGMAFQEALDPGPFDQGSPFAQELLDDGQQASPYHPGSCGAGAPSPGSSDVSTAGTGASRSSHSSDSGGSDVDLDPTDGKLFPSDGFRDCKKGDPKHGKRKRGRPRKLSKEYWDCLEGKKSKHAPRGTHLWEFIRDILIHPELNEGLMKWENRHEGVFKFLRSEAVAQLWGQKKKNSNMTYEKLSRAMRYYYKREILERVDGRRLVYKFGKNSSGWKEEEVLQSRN
# Outline: as §1
# [12] = biological target: ETV1 (Homo sapiens, UniProt P50549 1-477)
# Sequence of ETV1 (P50549 whole entry): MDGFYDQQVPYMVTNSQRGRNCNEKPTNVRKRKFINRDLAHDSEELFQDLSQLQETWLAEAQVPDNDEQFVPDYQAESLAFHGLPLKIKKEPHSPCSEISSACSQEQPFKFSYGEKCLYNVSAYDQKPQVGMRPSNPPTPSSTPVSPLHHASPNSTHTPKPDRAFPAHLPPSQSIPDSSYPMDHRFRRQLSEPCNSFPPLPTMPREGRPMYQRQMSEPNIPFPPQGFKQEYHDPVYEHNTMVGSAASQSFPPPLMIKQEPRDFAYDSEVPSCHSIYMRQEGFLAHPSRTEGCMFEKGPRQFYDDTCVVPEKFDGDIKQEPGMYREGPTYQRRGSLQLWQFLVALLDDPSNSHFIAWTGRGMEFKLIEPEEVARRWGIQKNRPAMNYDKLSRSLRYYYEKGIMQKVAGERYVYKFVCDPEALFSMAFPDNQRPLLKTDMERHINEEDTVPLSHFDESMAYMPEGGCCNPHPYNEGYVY
# Outline: as §1
# [13] = biological target: T9, ERF (Homo sapiens, UniProt P50548 1-548)
# T9 sequence: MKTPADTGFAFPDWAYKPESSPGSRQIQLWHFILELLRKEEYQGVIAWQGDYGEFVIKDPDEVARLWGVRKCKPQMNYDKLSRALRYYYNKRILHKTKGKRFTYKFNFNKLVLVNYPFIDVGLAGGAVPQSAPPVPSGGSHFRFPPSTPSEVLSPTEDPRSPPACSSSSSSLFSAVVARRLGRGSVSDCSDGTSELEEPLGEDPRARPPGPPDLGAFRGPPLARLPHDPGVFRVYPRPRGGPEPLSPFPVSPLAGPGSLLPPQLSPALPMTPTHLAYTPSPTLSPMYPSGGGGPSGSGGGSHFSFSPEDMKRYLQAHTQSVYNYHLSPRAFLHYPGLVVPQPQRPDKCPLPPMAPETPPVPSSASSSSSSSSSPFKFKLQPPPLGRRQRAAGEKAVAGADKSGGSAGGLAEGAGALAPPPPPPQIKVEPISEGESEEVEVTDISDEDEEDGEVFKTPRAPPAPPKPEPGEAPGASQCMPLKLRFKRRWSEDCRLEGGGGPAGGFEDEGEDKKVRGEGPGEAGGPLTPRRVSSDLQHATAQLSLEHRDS
# Outline: as §1
# [14] = biological target: T10, ETV3L (Homo sapiens, UniProt Q6ZN32 1-361)
# T10 sequence: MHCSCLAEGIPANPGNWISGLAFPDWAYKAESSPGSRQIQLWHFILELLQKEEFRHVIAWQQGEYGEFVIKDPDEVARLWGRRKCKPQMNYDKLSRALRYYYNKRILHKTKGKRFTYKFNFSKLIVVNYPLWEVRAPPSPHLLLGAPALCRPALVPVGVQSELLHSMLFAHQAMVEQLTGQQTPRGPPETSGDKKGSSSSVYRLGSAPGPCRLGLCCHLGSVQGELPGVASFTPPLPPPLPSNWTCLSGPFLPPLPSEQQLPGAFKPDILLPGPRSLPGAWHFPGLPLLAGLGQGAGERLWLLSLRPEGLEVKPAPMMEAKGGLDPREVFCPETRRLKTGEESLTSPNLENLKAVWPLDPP
# Outline: as §1
# [15] = biological target: T11, ETS2 (Homo sapiens, UniProt P15036 1-469)
# T11 sequence: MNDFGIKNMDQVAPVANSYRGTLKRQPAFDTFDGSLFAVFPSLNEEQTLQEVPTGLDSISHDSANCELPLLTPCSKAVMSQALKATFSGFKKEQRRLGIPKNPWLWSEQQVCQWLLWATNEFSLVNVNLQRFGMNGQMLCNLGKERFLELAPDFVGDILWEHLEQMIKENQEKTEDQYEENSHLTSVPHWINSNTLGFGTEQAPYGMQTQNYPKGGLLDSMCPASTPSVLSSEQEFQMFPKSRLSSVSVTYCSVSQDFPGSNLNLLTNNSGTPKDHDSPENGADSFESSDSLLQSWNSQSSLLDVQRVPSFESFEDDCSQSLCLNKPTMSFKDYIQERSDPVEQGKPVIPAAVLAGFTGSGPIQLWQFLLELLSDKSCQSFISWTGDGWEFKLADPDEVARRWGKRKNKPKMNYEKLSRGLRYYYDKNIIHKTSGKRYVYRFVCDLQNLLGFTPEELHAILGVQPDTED
# Outline: as §1
# [16] = biological target: T12, ETV7 (Homo sapiens, UniProt Q9Y603 1-341)
# T12 sequence: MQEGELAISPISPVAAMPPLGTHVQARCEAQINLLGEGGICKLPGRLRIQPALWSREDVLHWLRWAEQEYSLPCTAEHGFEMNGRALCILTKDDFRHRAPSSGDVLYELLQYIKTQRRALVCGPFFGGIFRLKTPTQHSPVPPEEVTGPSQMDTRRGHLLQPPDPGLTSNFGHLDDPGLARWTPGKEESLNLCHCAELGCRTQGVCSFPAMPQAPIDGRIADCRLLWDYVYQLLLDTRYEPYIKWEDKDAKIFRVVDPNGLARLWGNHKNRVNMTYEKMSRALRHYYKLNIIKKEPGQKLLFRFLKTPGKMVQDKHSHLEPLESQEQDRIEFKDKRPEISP
# Outline: as §1
# [17] = biological target: T13, ETV3 (Homo sapiens, UniProt P41162-2 1-143)
# T13 sequence: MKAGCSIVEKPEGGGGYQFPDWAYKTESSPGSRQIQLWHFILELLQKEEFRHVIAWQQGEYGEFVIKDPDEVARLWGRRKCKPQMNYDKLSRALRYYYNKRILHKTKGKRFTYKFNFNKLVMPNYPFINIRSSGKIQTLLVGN
# Outline: as §1
# [18] = biological target: ETV6 (Homo sapiens, UniProt P41212 1-452)
# Sequence of ETV6 (P41212 whole entry): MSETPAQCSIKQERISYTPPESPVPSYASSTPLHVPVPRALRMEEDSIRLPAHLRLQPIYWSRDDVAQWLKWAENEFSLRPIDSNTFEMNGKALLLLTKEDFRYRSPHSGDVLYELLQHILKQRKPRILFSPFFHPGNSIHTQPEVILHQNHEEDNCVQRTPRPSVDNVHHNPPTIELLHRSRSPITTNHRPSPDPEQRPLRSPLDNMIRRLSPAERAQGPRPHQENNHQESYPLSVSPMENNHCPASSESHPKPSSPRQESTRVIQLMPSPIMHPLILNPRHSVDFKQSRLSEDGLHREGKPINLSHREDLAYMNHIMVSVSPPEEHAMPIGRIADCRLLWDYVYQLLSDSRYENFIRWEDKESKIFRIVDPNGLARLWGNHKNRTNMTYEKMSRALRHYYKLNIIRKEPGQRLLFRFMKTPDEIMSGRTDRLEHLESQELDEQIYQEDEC
# Outline: as §1
sequence,measurement,setting,value
ACAGCC,binding signal,[1],"1 fold enrichment (6-mer frequency, TF over GST control)"
same,binding signal,[2],"1.1 fold enrichment (6-mer frequency, TF over GST control)"
same,binding signal,[3],"1.07 fold enrichment (6-mer frequency, TF over GST control)"
same,binding signal,[4],"1.11 fold enrichment (6-mer frequency, TF over GST control)"
same,binding signal,[5],"1.11 fold enrichment (6-mer frequency, TF over GST control)"
same,binding signal,[6],"1.03 fold enrichment (6-mer frequency, TF over GST control)"
same,binding signal,[7],"1.08 fold enrichment (6-mer frequency, TF over GST control)"
same,binding signal,[8],"1.11 fold enrichment (6-mer frequency, TF over GST control)"
same,binding signal,[9],"1.04 fold enrichment (6-mer frequency, TF over GST control)"
same,binding signal,[10],"1.05 fold enrichment (6-mer frequency, TF over GST control)"
same,binding signal,[11],"1.24 fold enrichment (6-mer frequency, TF over GST control)"
same,binding signal,[12],"1.06 fold enrichment (6-mer frequency, TF over GST control)"
same,binding signal,[13],"1.18 fold enrichment (6-mer frequency, TF over GST control)"
same,binding signal,[14],"1.04 fold enrichment (6-mer frequency, TF over GST control)"
same,binding signal,[15],"1.03 fold enrichment (6-mer frequency, TF over GST control)"
same,binding signal,[16],"1.15 fold enrichment (6-mer frequency, TF over GST control)"
same,binding signal,[17],"1.04 fold enrichment (6-mer frequency, TF over GST control)"
same,binding signal,[18],"1.03 fold enrichment (6-mer frequency, TF over GST control)"
